From PubChem
FUS suppressor – FUS proteinopathy suppression in yeast. hit rate 0.24% among 390,000. Potency, µM (top dose mostly 76.6 µM), most hits filed as activators. S. cerevisiae FUS-expressing, growth rescue, OD600, 24 h; note: nearly all actives have a fitted effect of over 55% in size
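Galactose (2%) drives FUS expression in yeast precultured in raffinose; seeding density OD 0.005. Test compounds incubated 24hr at 30C and 99% humidity before absorbance at 600 nm was measured.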
Abeta yeast res – compounds reversing amyloid beta toxicity in yeast; yeast expressing A-beta42, growth rescue, OD600, 48 h; response scale: 0% DMSO, 100% iron-clioquinol control; Potency, µM (titrated, usually from 46.1 µM), actives largely listed as activators; hit rate 0.063% among 410,000; AID 1347071; note: nearly all actives have a fitted effect of over 55% in size
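Growth rescue measured by 600 nm absorbance after 48 h yeast culture at 30 C with compound. Values normalized between DMSO and an equimolar ferric chloride plus clioquinol control.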
TSG101-PTAP inh – blocks PTAP/TSG101 interaction to inhibit HIV-1 budding. Potency, µM (series often up to 115 µM), actives largely listed as inhibitors. Q99816. 340,000 tested, under 10 active. AID 493005. Fluorescence polarization, FITC-PTAP peptide / Tsg101 binding; active = well fitted inhibition curve with a large enough effect in the main read-out, with a control signal flat, not every such curve was filed as active; inconclusive = small, poorly fitted or top-dose-only effect, or effect the other way, or a change in a side signal; inactive = no such curve, though single readings can be large or run the other way
Target sequence (Q99816 whole entry, looked up): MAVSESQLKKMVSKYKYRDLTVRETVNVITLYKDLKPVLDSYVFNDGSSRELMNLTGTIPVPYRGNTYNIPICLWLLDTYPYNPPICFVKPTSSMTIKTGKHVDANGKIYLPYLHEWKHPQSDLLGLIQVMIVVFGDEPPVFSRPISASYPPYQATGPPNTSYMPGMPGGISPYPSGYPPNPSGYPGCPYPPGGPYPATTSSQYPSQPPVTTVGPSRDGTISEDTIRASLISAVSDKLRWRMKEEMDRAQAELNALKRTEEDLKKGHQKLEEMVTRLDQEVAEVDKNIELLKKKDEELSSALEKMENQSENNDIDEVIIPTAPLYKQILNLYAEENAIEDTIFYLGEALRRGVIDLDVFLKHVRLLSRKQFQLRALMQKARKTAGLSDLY
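Fluorescence polarization binding of Tsg101 binding domain (10 uM final) to FITC-labeled PTAP peptide (50 nM final) in HEPES pH 7.5 buffer with NaCl, Tween 20, EDTA, TCEP. Compounds added before peptide; binding 20 min at RT.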
aSyn rescue – rescues yeast growth from alpha-synuclein toxicity; Yeast expressing alpha-synuclein, growth rescue, BacTiter-Glo, 24 h; hit rate 0.14% among 370,000; Potency, µM (series often up to 46.1 µM), most hits filed as activators; note: nearly all actives have a fitted effect of over 65% in size
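Readout is rescue of growth in alpha-synuclein-expressing yeast, so inhibitors of toxicity appear as activators. Growth after 24 hr at 30 deg C in galactose medium is quantified by luminescence.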
TDP43 rescue – TDP-43 toxicity inhibition in yeast | TDP-43 expressing yeast growth rescue, BacTiter-Glo, 24 h | Potency, µM (series often up to 46.1 µM), actives largely listed as activators | hit rate 1.8% among 410,000; note: nearly all actives have a fitted effect of over 50% in size
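Yeast expressing TDP-43 (pregrown in raffinose, seeded at OD600=0.02 in galactose medium) exposed to compounds 24 hr at 30 deg C. Growth read by BacTiter-Glo luminescence; rescue of toxicity appears as increased signal.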
Numbers stand for hits; - = inactive; ? = inconclusive; . = not tested or not shown; ! = not active in a repeat; [ ] = dose if it differs, or a comment. Compounds with a hit are over-represented: about 2.1% of the library has one in this group of screens. Unless noted, calls come from the whole dose curve; as a rule, active = well fitted curve in the direction sought with a large enough effect; inconclusive = small, poorly fitted or top-dose-only effect, or another doubt; inactive = no such curve, though single readings can be large; an effect the other way counts as inactive or inconclusive.

SMILES | FUS suppressor | Abeta yeast res | TSG101-PTAP inh | aSyn rescue | TDP43 rescue
N#CC1=C(N2CCCCC2)c2cc3c(n2C1=O)CCCC3 | - | - | - | - | 14.1µM
O=C(NC(=S)Nc1ccccc1Br)C1CC1 | - | - | - | - | 13µM
Cc1ccccc1NC(=S)NC(=O)C1CCCCC1 | - | ? | - | - | -
Cc1ccc(NC(=O)C2Cc3ccccc3N2C(=O)c2ccccc2)cc1Cl (centres undefined) | - | - | . | . | -
CCOC(=O)C1CCCCN1S(=O)(=O)c1ccc2c(c1)CC(C)N2C(=O)C1CCC1 (centres undefined) | 25µM | . | - | - | -
Cc1c(CC(=O)N2CCC(O)CC2)c(=O)oc2cc3c(cc12)CCC1(CCCCC1)O3 | 32µM | - | . | - | -
CN(C)c1ccc(CNC(=O)c2cc3cc(S(=O)(=O)N4CCCCC4)ccc3n2C)cc1 | 8.9µM | - | . | . | -
CC(C(=O)Nc1ccccc1)n1nnc2sc3c(c2c1=O)CCCC3 (centres undefined) | - | - | . | . | -
NC(c1csc(Nc2nccc(C(F)(F)F)n2)n1)C1CCCCC1 (centres undefined) | - | - | . | - | -
OC(c1cccc(Cl)c1)c1nc(-c2ccccc2)cs1 (centres undefined) | - | - | . | ? | 14.1µM
Cc1cccc(N(C)C(=O)CN(C)S(=O)(=O)c2ccc3[nH]c4c(c3c2)CCCC4)c1 | 32µM | - | . | . | -
COc1ccc(Br)cc1CNC(=O)CCC(=O)N1CCSc2ccccc21 | ? | - | - | - | 22µM!
Cc1ccc(S(=O)(=O)Cc2nc(-c3ccc(C(=O)NCc4ccccc4F)cc3)oc2C)cc1 | . | . | . | - | .
COc1ccccc1N1CCN(C(=O)c2cc(-c3ccc(C)c(F)c3)on2)CC1 | - | - | . | . | 35.5µM
CC(C)CC1NC(=O)c2cc3ccccc3cc2-n2c1nc1ccc(F)cc1c2=O (centres undefined) | - | - | . | ? | -
Cc1nn(C(=O)COc2ccc(Cl)cc2)c(C)c1Sc1ccccc1 | - | - | . | . | -
CCCCC(=O)N1CCc2cc(OC)c(OC)cc2C1COc1ccc(C(=O)OCC)cc1 (centres undefined) | ? | - | . | - | 22.4µM
COc1ccccc1OCC(=O)Nc1ccc(N2CCCCC2)cc1 | - | - | - | - | -
Cc1ccc(S(=O)(=O)N2CCCCC2)cc1NCC(=O)Nc1ccc(Br)cc1F | - | - | . | - | -
CC(=O)Nc1cccc(NS(=O)(=O)c2ccc3c(c2)CCC(=O)N3)c1 | - | - | . | - | -
CC1(C)Oc2ccc(C(=O)NCCCN3CCCC3)cc2NC1=O | - | . | . | . | .
Cc1ccnc(Sc2ncccc2[N+](=O)[O-])n1 | - | - | - | - | -
Cc1cccc(NC(=O)c2nc[nH]c2C(=O)N[C@@H](CC(C)C)C(=O)OC(C)(C)C)c1 | - | 6.3µM | - | - | -
COc1ccc(CN2C(=O)C(CC(=O)NCC3CCCCC3)CC(C(=O)N3CCOCC3)=C2C)cc1 (centres undefined) | - | - | . | - | -
O=C(NCCCc1ccccc1)OC1CC2CC1[C@H]1CCCCN1C2 (some centres undefined) | - | . | . | . | .
SMILES | FUS suppressor | Abeta yeast res | TSG101-PTAP inh | aSyn rescue | TDP43 rescue
COC(=O)c1ccc(COc2nc(C)cc(C)c2C#N)o1 | - | - | . | - | -
Cc1ccc(C(=O)Nc2nc(-c3ccccn3)cs2)s1 | - | ? | - | 3.5µM | ?
Cc1ccc(C)c(NC(=O)c2cnn(-c3ccccc3)c2C)c1 | - | - | - | - | ?
Cc1ccccc1C(=O)Nc1ccc(Br)cn1 | - | - | - | - | -
CCOC(=O)Cc1csc(NC(=O)COc2ccccc2OCC)n1 | - | - | - | . | 11µM
CC1CCN(c2ccc(C(=O)O)cc2NS(=O)(=O)c2ccc(C(C)(C)C)cc2)CC1 | - | . | . | . | .
COc1ccc(C(=O)CC2(C(=O)O)CCCCC2)cc1 | - | - | - | - | 16µM
CN(c1ccccc1C(=O)Nc1cccc(Br)c1)S(=O)(=O)c1ccccc1 | - | - | - | - | 28µM
CCOc1ccc(C(=O)CSc2nnc(SCc3ccc(Cl)cc3)s2)cc1 | - | . | . | . | .
CCOc1ccc(NC(=O)c2cccc(N3CCCS3(=O)=O)c2)cc1 | - | - | . | . | -
CC(C)(C)OC(=O)N1CCC(c2c(C(=O)NCc3cccs3)cnn2-c2cccc(F)c2)CC1 | - | - | . | . | ?
Cc1cccc(NC(=O)C2CCCN2S(=O)(=O)c2cccnc2)c1C (centres undefined) | - | . | . | . | .
CCCCc1ccc(S(=O)(=O)NC(=O)C2(C)CCN2C(=O)CCc2cccs2)cc1 (centres undefined) | - | - | . | - | 35µM
CC(C)(C)OC(=O)N1CCC(N[C@@H](Cc2c[nH]c3ccccc23)C(=O)NCC(c2ccccc2)c2ccccc2)(C(=O)NC2CCCCC2)CC1 | 10µM | . | . | . | .
Cc1ccc(/C(N)=N/OC(=O)c2cccc(F)c2)cc1 | - | - | - | - | -
COc1cccc(CNc2nc3cc(-c4ccc(C)cc4)sc3c(=O)n2C)c1OC | - | - | . | ? | 25µM
Cc1ccc(NC(=O)c2nc(SCc3ccccc3F)ncc2Cl)cc1 | . | . | . | - | .
CCOC(=O)[C@]12CCCC=C1N(Cc1ccc(OC)cc1)C(=O)[C@@H]2CC(=O)NCC12CC3CC(CC(C3)C1)C2 | 18µM | . | . | . | .
CCC1CCCCN1S(=O)(=O)c1ccc2c(c1)CCN2C(=O)C1CCC1 (centres undefined) | - | - | - | - | 35µM
O=C(CCn1ccc2ccccc21)NC1CCCc2ccccc21 (centres undefined) | - | -[9.22 µM] | - | - | 18µM
Cc1ncc(CO)c2c1Oc1nc(-c3ccc(F)cc3)nc(SCC(=O)N3CCCCC3)c1C2 | - | - | . | . | -
S=c1nc(-c2cc(Cl)ccc2Cl)[nH][nH]1 | - | 17.8µM | - | - | ?
CCOc1cccc(C(=O)NC(=S)Nc2cccc(C)c2)c1 | - | ? | - | - | 35.5µM
CCCC1CCC2(CCCN2CCOC(=O)Nc2ccccc2)CC1 (centres undefined) | - | . | . | . | .
O=C(NC(=S)Nc1ccccc1N1CCCC1)c1cccc(F)c1 | - | 7.9µM | - | - | -
CNC(=O)COC(=O)c1cc(SC)ccc1Cl | - | - | - | - | ?
COc1cc(-c2noc(-c3ccc(N(C)C)c([N+](=O)[O-])c3)n2)cc(OC)c1OC | - | - | . | . | -
Cc1cc(C)c2c(CC(=O)O)coc2c1 | - | - | - | - | 13µM
COc1ccc2ccn(S(=O)(=O)c3ccccc3)c2c1 | - | - | - | - | 20µM
O=c1cc(-c2ccccc2)n2c(SCc3ccc([N+](=O)[O-])cc3)nnc2[nH]1 | - | - | . | . | ?
